Measured values: the supplement of paper PMC12669032
A number with no mark means an inactive call.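 The calls were made as follows: active = AUC reduced over 20% with Padj below 0.05 in at least 2 of 3 replicates; inactive = otherwise.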

Tests used:
Assay in all cases: growth AUC relative to DMSO control (median of replicates) (fraction); higher = more growth (less inhibition), active = hit call of the paper
Conditions in all cases: 20 µM; 24 h
Akkermansia muciniphila = system: Akkermansia muciniphila
Outline: (§1)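 For each compound at 20 µM (1% DMSO), gut bacterial monocultures seeded at OD600 0.05 grew anaerobically in mGAM at 37 °C in round-bottom 96-well plates. Hourly OD600 readings over 24 h gave growth curves whose minimum OD was set to 0. Area under these curves was normalised to the plate median of solvent-only wells, or to row and column medians on the industrial chemical plate. Values are medians of three biological replicates grown on separate days.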

Bacteroides caccae = system: Bacteroides caccae
Outline: as §1

Bacteroides clarus = system: Bacteroides clarus
Outline: as §1

Bacteroides dorei = system: Bacteroides dorei
Outline: as §1

Bacteroides stercoris = system: Bacteroides stercoris
Outline: as §1

[1] = system: Bacteroides thetaiotaomicron
Outline: as §1

Bacteroides uniformis = system: Bacteroides uniformis
Outline: as §1

[2] = system: Bifidobacterium longum subsp. longum
Outline: as §1

Clostridium difficile = system: Clostridium difficile
Outline: as §1

Collinsella aerofaciens = system: Collinsella aerofaciens
Outline: as §1

Coprococcus comes = system: Coprococcus comes
Outline: as §1

Escherichia coli ED1a = system: Escherichia coli ED1a
Outline: as §1

Escherichia coli IAI1 = system: Escherichia coli IAI1
Outline: as §1

Eubacterium rectale = system: Eubacterium rectale
Outline: as §1

[3] = system: Fusobacterium nucleatum subsp. animalis
Outline: as §1

Lactobacillus gasseri = system: Lactobacillus gasseri
Outline: as §1

Lactobacillus paracasei = system: Lactobacillus paracasei
Outline: as §1

Odoribacter splanchnicus = system: Odoribacter splanchnicus
Outline: as §1

[4] = system: Parabacteroides distasonis
Outline: as §1

Parabacteroides merdae = system: Parabacteroides merdae
Outline: as §1

| SMILES | growth AUC (Akkermansia muciniphila) | growth AUC (Bacteroides caccae) | growth AUC (Bacteroides clarus) | growth AUC (Bacteroides dorei) | growth AUC (Bacteroides stercoris) | growth AUC [1] | growth AUC (Bacteroides uniformis) | growth AUC [2] | growth AUC (Clostridium difficile) | growth AUC (Collinsella aerofaciens) | growth AUC (Coprococcus comes) | growth AUC (Escherichia coli ED1a) | growth AUC (Escherichia coli IAI1) | growth AUC (Eubacterium rectale) | growth AUC [3] | growth AUC (Lactobacillus gasseri) | growth AUC (Lactobacillus paracasei) | growth AUC (Odoribacter splanchnicus) | growth AUC [4] | growth AUC (Parabacteroides merdae) |
| --- | --- | --- | --- | --- | --- | --- | --- | --- | --- | --- | --- | --- | --- | --- | --- | --- | --- | --- | --- | --- |
| [O-][n+]1nc(-n2ccnc2)nc2ccc(Cl)cc21 | 0.972 | 1.07 | 1 | 1.05 | 0.911 | 0.99 | 1.04 | 0.974 | 0.957 | 0.964 | 1.04 | 0.95 | 0.956 | 1.12 | 1.06 | 0.831 | 1.01 | 1.03 | 0.897 | 1.02 |
| CC(C)N(C(=O)CS(=O)(=O)[O-])c1ccc(F)cc1.[Na+] | 0.977 | 1.02 | 0.979 | 0.984 | 0.966 | 0.948 | 1.04 | 0.944 | 1.05 | 0.957 | 0.982 | 0.983 | 0.984 | 1.02 | 0.956 | 1.01 | 0.957 | 1.13 | 1.02 | 0.995 |
| c1ccc(Sc2ccccc2)cc1 | 1.03 | 1.01 | 1.08 | 1.01 | 1.05 | 0.982 | 1.05 | 1.03 | 1.02 | 1.04 | 1.02 | 1.03 | 0.967 | 1.02 | 1.08 | 1.1 | 1.04 | 0.503 | 1.01 | 1 |
| CCCCC(CC)CN1C(=O)C2C(C1=O)[C@H]1C=C[C@@H]2C1 (mixture of isomers) | 1.11 | 1 | 1.03 | 0.974 | 1.06 | 0.985 | 0.972 | 1.05 | 1.03 | 1.12 | 1.03 | 1.01 | 1.03 | 0.93 | 1.01 | 1.06 | 1.04 | 1.03 | 0.79 (active) | 0.977 |
| CCSc1nc(NC(C)C)nc(NC(C)C)n1 | 0.919 | 1.01 | 0.923 | 0.983 | 0.88 | 0.863 | 0.948 | 0.984 | 1.03 | 0.995 | 0.984 | 1.01 | 0.982 | 0.787 | 0.91 | 1.03 | 0.896 | 0.968 | 1 | 0.91 |
| O=C(O)Cc1cccc2ccccc12 | 0.984 | 0.985 | 0.969 | 0.971 | 0.963 | 1 | 1.04 | 1.03 | 0.994 | 0.968 | 0.941 | 0.959 | 0.991 | 1.02 | 1.01 | 0.949 | 1.02 | 0.953 | 0.987 | 1.01 |
| CC(C)N(C)S(=O)(=O)NC(=O)c1cc(-n2c(=O)cc(C(F)(F)F)[nH]c2=O)c(F)cc1Cl | 0.971 | 0.993 | 0.983 | 0.967 | 1.1 | 1 | 1.03 | 0.962 | 0.982 | 0.953 | 0.971 | 0.995 | 1 | 0.959 | 1.08 | 1.03 | 0.893 | 1.03 | 0.961 | 1.02 |
| COc1c(Cl)ccc(Cl)c1C(=O)O | 0.878 | 0.997 | 0.975 | 1.01 | 0.961 | 1 | 0.947 | 0.926 | 1.01 | 1.04 | 1.01 | 0.99 | 0.986 | 0.912 | 0.914 | 1.26 | 0.919 | 0.978 | 1 | 1 |
| NC(=O)C1CO1 (stereo not given) | 0.657 (active) | 0.982 | 0.971 | 0.864 | 0.586 (active) | 0.972 | 0.912 | 0.929 | 1.01 | 0.933 | 0.93 | 0.957 | 0.946 | 0.989 | 0.923 | 0.995 | 1.02 | 0.949 | 0.895 | 0.946 |
| CC(C)(SC(=O)N1CCCCC1)c1ccccc1 | 0.978 | 0.973 | 0.982 | 1.01 | 0.945 | 0.927 | 0.965 | 1.01 | 0.99 | 1 | 0.998 | 1.01 | 1.01 | 1.02 | 1.07 | 1.01 | 1.02 | 1 | 0.778 (active) | 0.965 |
| Oc1ccccc1 | 1.08 | 0.963 | 0.991 | 1.03 | 0.992 | 0.997 | 1.03 | 0.998 | 1.02 | 1 | 1.03 | 1 | 0.983 | 0.983 | 1.04 | 1.08 | 1.04 | 0.984 | 1.04 | 1.01 |
| CNC(=O)/C(=N/OC)c1ccccc1CO/N=C(C)/C(=N/OC)C(/C)=N/OC | 0.957 | 0.983 | 0.98 | 1 | 0.991 | 0.976 | 0.976 | 0.989 | 0.979 | 1.03 | 1.01 | 1.01 | 1.05 | 0.928 | 0.91 | 1.16 | 0.998 | 0.989 | 0.997 | 0.976 |
| C#CCOc1cc(-n2nc(C(C)(C)C)oc2=O)c(Cl)cc1Cl | 1.14 | 0.977 | 0.986 | 0.951 | 0.879 | 0.932 | 0.799 (active) | 1.05 | 0.862 | 0.917 | 0.991 | 0.971 | 0.996 | 1.09 | 0.926 | 0.831 | 0.958 | 0.904 | 0.392 (active) | 0.951 |
| CC(CNC(=S)[S-])NC(=S)[S-].[Zn+2] (mixture of isomers) | 1.05 | 0.937 | 1.02 | 1 | 1.12 | 1.01 | 1.03 | 0.975 | 1 | 0.999 | 1.04 | 0.997 | 0.983 | 1.15 | 1.08 | 0.956 | 1.14 | 0.945 | 1.01 | 1.02 |
| O=[N+]([O-])c1ccc(O)cc1 | 1.02 | 1.01 | 0.994 | 1.01 | 1.11 | 1.02 | 1.01 | 0.96 | 1.02 | 1.05 | 0.973 | 1.01 | 0.994 | 0.994 | 0.979 | 0.985 | 0.987 | 1.01 | 0.99 | 0.99 |
| O=S(Cc1ccc(Cl)cc1)c1ccc(Cl)cc1 (stereo not given) | 0.934 | 0.961 | 0.978 | 0.986 | 0.964 | 0.946 | 0.983 | 1.05 | 0.977 | 0.972 | 1 | 0.986 | 0.981 | 1.09 | 0.94 | 0.899 | 1.24 | 1.01 | 0.947 | 1 |
| CNc1nc(NC(C)C)nc(SC)n1 | 0.806 | 1.04 | 0.972 | 0.989 | 0.913 | 1.01 | 0.957 | 0.862 | 1.01 | 0.986 | 0.962 | 1 | 0.988 | 0.879 | 0.922 | 1.18 | 1.05 | 0.984 | 0.985 | 0.993 |
